HCMV inh: qHTS Assay for inhibitors of the human cytomegalovirus (HCMV). HFF cells, HCMV-luciferase reporter, 72 h; stronger effect = lower value. activity change, negative = inhibition, % at 57.5 µM. 410,000 compounds, 4.5% hits; in the data active means activity change below about -60%; inconclusive means no clear call, values can overlap the other calls; inactive means above about -39%
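Screen run at 2 compound doses on HFFs infected with reporter HCMV, MOI 1 PFU/cell. Luciferase activity from cell lysates at 72 h post infection gave inhibition relative to buffer-only and Salinomycin wells.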
Pf growth 48h: Primary qHTS for delayed death inhibitors of the malarial parasite plastid, 48 hour incubation; P. falciparum luciferase growth in erythrocytes, 48 h; Potency, µM (titrated, usually from 28.7 µM), for the others: at the top dose activity change, negative = inhibition, actives largely listed as inhibitors; 310,000 compounds, 5.9% hits; AID 504832, 2011; further: potency means the concentration at half of the fitted maximal effect
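A one-generation exposure of luciferase-tagged malaria parasites in RPMI 1640/Albumax erythrocyte culture, 37 C and 5% CO2. Inhibition is inferred from decreased luminescence after adding detection reagent.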
Pf growth 96h: Primary qHTS for delayed death inhibitors of the malarial parasite plastid, 96 hour incubation; Potency, µM (highest dose often 28.7 µM), for the others: at the highest dose activity change, negative = inhibition, actives largely listed as inhibitors; P. falciparum luciferase reporter growth, 96 h; 320,000 compounds, 6.9% hits; further: potency means the concentration at half of the fitted maximal effect
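P. falciparum expressing integrated firefly luciferase, in erythrocytes at 2% hematocrit, 0.05% parasitemia, incubated with compounds 96 h at 37 C, 5% CO2. Growth inhibition read as loss of luminescence; two-generation exposure targets delayed-death apicoplast inhibitors.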
Sm TGR inh: qHTS Assay for the Inhibitors of Schistosoma Mansoni Peroxiredoxins; Schistosoma mansoni thioredoxin glutathione reductase (TGR), Q962Y6; purified TGR, DTNB reduction, TNB absorbance 405 nm; Potency, µM (top dose mostly 114 µM), without a hit: top-dose activity change, negative = inhibition, usual class: inhibitors; 360,000 compounds, 3% hits; AID 485364, 2010; further: potency means the concentration at half of the fitted maximal effect; nearly all actives have a fitted effect of over 60% in size
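TGR 20 nM + NADPH 100 uM (dispensed conc.), cpd preinc 15 min RT; start with NADPH (500 uM addition) then DTNB (15 mM addition). Kinetic TNB absorbance, 405 nm filter. Four-parameter Hill fit across titration.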
FBPA Giardia inh: qHTS Assay for Inhibitors of Fructose-1,6-bisphosphate Aldolase from Giardia Lamblia; AID 2451, 2010; Potency, µM (titrated, usually from 59.6 µM), for the others: at the highest dose activity, negative = inhibition, actives largely listed as inhibitors; purified Giardia FBPA; 290,000 compounds, 0.71% hits; further: potency means the concentration at half of the fitted maximal effect; nearly all actives have a fitted effect of over 55% in size
Target sequence (A8B2U2 whole entry, looked up): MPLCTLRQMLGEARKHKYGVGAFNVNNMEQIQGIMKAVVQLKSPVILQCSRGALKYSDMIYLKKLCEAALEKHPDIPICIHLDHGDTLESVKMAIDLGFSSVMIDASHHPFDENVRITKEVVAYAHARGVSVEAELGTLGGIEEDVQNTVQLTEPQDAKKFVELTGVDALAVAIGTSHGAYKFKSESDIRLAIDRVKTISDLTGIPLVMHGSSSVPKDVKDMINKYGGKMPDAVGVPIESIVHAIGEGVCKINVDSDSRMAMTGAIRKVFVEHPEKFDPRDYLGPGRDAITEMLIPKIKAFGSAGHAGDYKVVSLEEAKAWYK
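40 nM FBPA preincubated 10 min at RT with compound (up to 57.5 uM final), then substrate plus GAPDH/TPI/NAD/arsenate coupling and diaphorase/resazurin added. Fluorescence read after 20 min at RT, 525/598 nm.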
An asterisk follows results filed as active; [ ] = remark or other dose. This is a sample that favours compounds with a hit; in the whole collection about 14% have one here. Unless noted, the call rests on the fitted dose curve; in most records, active means well fitted curve in the direction sought with a large enough effect; inconclusive means small, poorly fitted or top-dose-only effect, or another doubt; inactive means no such curve, though single readings can be large; an effect the other way counts as inactive or inconclusive. On the % scale 0 is the no-effect control and ±100 the full control effect.

What do the screens show for `C[C@H](CO)N1C[C@H](C)[C@H](CN(C)C(=O)c2ccccc2)OCc2ccccc2-c2c(n(C)c3ccccc23)C1=O`?
HCMV inh: -10

How did Cc1ccc(-c2nnc(Nc3ccc4c(c3)OCO4)c3ccccc23)cc1S(N)(=O)=O do in these assays?
HCMV inh: -73*; Pf growth 48h: inconclusive; Pf growth 96h: 2.9µM*; Sm TGR inh: 4%; FBPA Giardia inh: -17%

How did Cc1nn(-c2ccccc2)c2sc(C(=O)c3c(N)n(C)c(=O)n(C)c3=O)cc12 do in these assays?
HCMV inh: -9; Pf growth 48h: 1.5µM*; Pf growth 96h: inconclusive; Sm TGR inh: 0%; FBPA Giardia inh: -2%

How did COc1ccc2c(c1)OC1(O)COc3cc(OC)c(OC)cc3C1=C2 (stereo unspecified) do in these assays?
FBPA Giardia inh: -10%

How did COc1ccc(NC(=O)/C=C/c2cc(Br)ccc2OC)cc1 do in these assays?
HCMV inh: -29; Pf growth 48h: -5%; Pf growth 96h: 18%; Sm TGR inh: -22%; FBPA Giardia inh: -8%

Results for Cc1ccc(S(=O)(=O)N2CCN(C(=O)N3CCOCC3)C2C(C)C)cc1 (stereo unspecified) ?
HCMV inh: 36; Pf growth 48h: -18%; Pf growth 96h: 12µM*; Sm TGR inh: 14%; FBPA Giardia inh: 1%

Results for O=[N+]([O-])/C(=C\Nc1ccccc1Cl)S(=O)(=O)c1ccccc1 ?
Pf growth 48h: 0%; Pf growth 96h: 26%; Sm TGR inh: 40µM*; FBPA Giardia inh: -6%

How did COc1cc(C)c(Cl)cc1S(=O)(=O)n1ccnc1C do in these assays?
HCMV inh: -16; Pf growth 96h: 1%; Sm TGR inh: 6%; FBPA Giardia inh: -10%

What do the screens show for `COc1cccc(CN2CCC(C(=O)N3CCN(Cc4ccc5c(c4)OCO5)CC3)CC2)c1OC`?
HCMV inh: -18; Pf growth 48h: -6%; Pf growth 96h: 0%; Sm TGR inh: -14%

How did COc1ccc(C(=O)Nc2ccc(N3CCCC3)cc2)cc1 do in these assays?
HCMV inh: 34; Pf growth 96h: 4.1µM*; Sm TGR inh: 56µM*; FBPA Giardia inh: -16%

Results for Cc1cc(NC(=O)Nc2ccccc2Cl)no1 ?
HCMV inh: 23; Pf growth 48h: 46%; Pf growth 96h: inconclusive; Sm TGR inh: 0%; FBPA Giardia inh: 5%

How did O=C1N/C(=C/c2ccc(N3CCOCC3)o2)C(=O)N1c1ccccc1 do in these assays?
HCMV inh: 50; Pf growth 48h: 14%; Pf growth 96h: -3%; Sm TGR inh: 8.9µM*; FBPA Giardia inh: inconclusive

Results for O=C1c2cccc3cccc(c23)C(=O)N1CCN1CCN(C(=S)Nc2ccccc2)CC1 ?
HCMV inh: -34; Pf growth 48h: 42%; Pf growth 96h: 15µM*; Sm TGR inh: -2%; FBPA Giardia inh: 1%

Results for COC(=O)c1ccc(OCC2c3cc(OC)c(OC)cc3CCN2C(=O)c2ccco2)cc1 (stereo unspecified) ?
HCMV inh: 91; Pf growth 48h: 15µM*; Pf growth 96h: inconclusive; Sm TGR inh: -10%; FBPA Giardia inh: -2%

What do the screens show for `COc1ccc(OC)c(NC(=O)c2ccc3c(c2)C(=O)N(CC2CCCO2)C3=O)c1` (stereo unspecified)?
HCMV inh: -66*; Pf growth 48h: 23%; Pf growth 96h: 9%; Sm TGR inh: 6%

Results for Cc1noc(C)c1COc1cccc(C(=O)Nc2ccc3c(c2)OCO3)c1 ?
HCMV inh: -30; Pf growth 48h: 55%; Pf growth 96h: -28%; Sm TGR inh: -9%; FBPA Giardia inh: 3%

What do the screens show for `Cc1nc(=O)c(-c2ccccc2)c(C)n1-c1ccccc1`?
HCMV inh: 13; Pf growth 48h: 2%; Pf growth 96h: 8%; Sm TGR inh: -1%; FBPA Giardia inh: 3%

What do the screens show for `CCc1ccc(NC(=O)c2ccc(CN3C(=O)C(C)=C(c4ccc(C)cc4)S3(=O)=O)cc2)cc1`?
HCMV inh: -11; Sm TGR inh: 4%

What do the screens show for `Cc1cccnc1NC(=O)CCC(=O)c1cccs1`?
HCMV inh: 13; Pf growth 48h: -12%; Pf growth 96h: -11%; Sm TGR inh: 0%

How did Cc1ccccc1-c1nc(CS(=O)(=O)CC(=O)Nc2c(C)cccc2C)c(C)o1 do in these assays?
HCMV inh: -78*; Sm TGR inh: inconclusive

How did COC(=O)c1ccc(NC(=O)c2ccc3c(c2)OCO3)cc1 do in these assays?
HCMV inh: 16; Pf growth 48h: 97%; Pf growth 96h: 15µM*; Sm TGR inh: -7%; FBPA Giardia inh: 0%

How did CCOC(=O)c1cnc2c(C)cc(C)cc2c1NCCN1CCOCC1 do in these assays?
HCMV inh: 2; Sm TGR inh: -1%

How did C/C(CCc1ccccc1)=N\NC(=O)COc1ccccc1C do in these assays?
HCMV inh: 26; Pf growth 48h: 20%; Pf growth 96h: 50%; Sm TGR inh: 6%; FBPA Giardia inh: 0%

Results for COc1ccc(N(CC(=O)N2CCN(c3ccc(F)cc3)CC2)S(=O)(=O)c2c(C)noc2C)cc1 ?
HCMV inh: -20; Pf growth 48h: inconclusive; Pf growth 96h: 1.9µM*; Sm TGR inh: 9%

How did COc1ccc(-c2nc3cnc(Oc4cccc(Cl)c4)nc3n(C[C@H]3CCCO3)c2=O)cc1 do in these assays?
FBPA Giardia inh: 0%

Results for Oc1c(N=NC(=S)Nc2ccccc2F)c2ccccc2n1Cc1ccc(F)cc1 ?
HCMV inh: 24; Pf growth 48h: 2.1µM*; Pf growth 96h: inconclusive; Sm TGR inh: 0%; FBPA Giardia inh: 5%

Results for CC(C)C1NC2(C(=O)c3ccccc3C2=O)C2C(=O)N(c3ccc(F)cc3)C(=O)C12 (stereo unspecified) ?
HCMV inh: 63; Pf growth 48h: -20%; Pf growth 96h: inconclusive; Sm TGR inh: 2µM*; FBPA Giardia inh: -2%

How did CCC(C)(C)n1nnnc1C(c1cccs1)N1CC=C(c2ccc(F)cc2)CC1 (stereo unspecified) do in these assays?
HCMV inh: -63*; Pf growth 48h: 7.4µM*; Pf growth 96h: inconclusive; Sm TGR inh: inconclusive; FBPA Giardia inh: -7%
